Tm shift relative to glycine control data for 27 compounds are collected here from PubChem BioAssay AID1259313 (Sanford-Burnham Center for Chemical Genomics, 2017).

The campaign covered roughly 340,000 compounds. About 8,500 (2.5%) were called active. For the sample, actives were picked, then their nearest neighbours and some compounds at random. Unmarked numbers belong to inactive results.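 How the source made its calls: active means melting temperature shift of at least 10% of the positive control shift, at one fixed dose; inactive means the rest.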

This assay relates to Glutamate receptor ionotropic, NMDA 3A (GRIN3A) ligand-binding domain. The assay is described as follows: NR3A LBD thermal stabilization by compounds – biophysical, differential scanning fluorimetry, uHTS, primary screen (AID 1259313). The following applies: at 25 µM, active compounds read high, 0% = protein alone, 100% = glycine-bound protein. A general note: DSF heats the sample and reads unfolding from a dye or from intrinsic fluorescence.
Take `CCn1c(=S)sc2c(=O)n(CC(=O)Nc3cccc(Br)c3)c(C)nc21`: the Tm shift relative to glycine control was 19% (active).

Regarding `O=C(NN1C(=O)C2C3C=CC(O3)C2C1=O)c1ccncc1` (configuration not stated), the Tm shift relative to glycine control is 2.17%. Regarding `CC(C)OC(=O)c1ccc(NCc2cc(O)ccc2O)cc1Cl`, the Tm shift relative to glycine control was -1.69%.

Regarding `C/C(N)=C(/C#N)C(=O)COC(=O)c1cc(-c2cccc(Br)c2)nc2ccccc12`, the Tm shift relative to glycine control was 30.1% (active). In the case of `CCCN1Cc2cccc(C(=O)Nc3ccc(S(=O)(=O)N4CCCCCC4)cc3)c2C1=O`, the Tm shift relative to glycine control was -5.76%. Next, `FC(F)(F)c1cccc(N/N=C/c2ccccc2)c1`: 6.56%; `O=C(O)c1cccnc1Sc1ncnc2sc3c(c12)CCC3`: -2.96%; `CC[C@]12c3[nH]c4cc(CCC(=O)N(C)C)ccc4c3CCN1C(=O)[C@@H](CC(=O)NCC13CC4CC(CC(C4)C1)C3)C[C@@H]2C(=O)N1CCN(C(=O)C2CC2)CC1`: -2.56%. As to `Cc1ccc(S(=O)(=O)NCC(=O)N(CC(=O)NCC2CCCO2)c2cccc(F)c2)cc1` (configuration not stated), the Tm shift relative to glycine control was -1.71%. Then `CC1CCCCN1S(=O)(=O)c1ccc(S(=O)(=O)N(CC(=O)Nc2ccccc2)Cc2cccs2)cc1` (configuration not stated), with -4.57%; and `O=C(COC(=O)c1c(Cl)cccc1Cl)Nc1cccc(S(=O)(=O)NC2=NCCCCC2)c1`, with 1.06%.

Consider `CCN1C(=O)[C@H]2[C@@H](c3ccc(-c4ccc(F)cc4)cc3)N[C@@](Cc3ccccc3)(C(=O)OC)[C@H]2C1=O`, for which the Tm shift relative to glycine control is 1.35%.

For the compound `Cc1nn(Cc2ccc(Cl)cc2)c(Cl)c1/C=N/NC(=O)c1cccnc1`, the Tm shift relative to glycine control is -6.33%. Next, `CCN1C(=O)C(CC(=O)Nc2cc(C)ccc2C)SC1=Nc1ccc(S(N)(=O)=O)cc1` (configuration not stated): 14.2% (active); `CC(C)c1ccc(NC(=S)NNc2ccc(Cl)c(C(=O)O)c2)cc1`: -0.77%; `CN(CCO)c1ccc(/C=N/Nc2nncc3ccccc23)cc1`: 3.23%. Then `COc1cc(NC(=O)c2cc([N+](=O)[O-])ccc2Br)ccc1NC(=O)c1ccco1`, with -2.17%; and `O=C(O)Cc1ccc(NC(=O)Nc2cccc3ccccc23)cc1`, with -1.31%. Then `COc1cccc(NS(=O)(=O)c2ccc(-c3coc(C)n3)cc2)c1`, with -0.18%. `COC(=O)CSc1ccc2nnc(CCNS(=O)(=O)c3ccc(C)cc3)n2n1`: the Tm shift relative to glycine control was -0.94%. Next, `Cc1ccc(C(=O)COC(=O)CCN2C(=O)C3C4CC(C(Br)C4Br)C3C2=O)cc1` (configuration not stated): 18% (active); `O=C(COC(=O)c1ccc(Cl)nc1)NCc1ccc2c(c1)OCO2`: -1.93%; `CCc1cc(=O)oc2cc(C)cc(OCC(=O)N3CCC[C@@H]3C(=O)O)c12`: -2.37%. Take `NS(=O)(=O)c1ccc(NC(=S)Nc2ccc(Br)c(Cl)c2)cc1`: the Tm shift relative to glycine control was 26.7% (active).

In the case of `Brc1ccc(-c2nnc(-c3ccccc3)o2)o1`, the Tm shift relative to glycine control was -0.09%. Then `CC(C)CNS(=O)(=O)c1ccc(C(=O)Nc2ccc3c(c2)OCO3)cc1`, with -0.27%; and `Oc1ccccc1-c1cc(-c2ccc(Cl)cc2)n[nH]1`, with 31% (active).
